The values that follow come from PubChem BioAssay AID720553 (National Center for Advancing Translational Sciences (NCATS), 2013).

In all, about 340,000 compounds went through this assay and about 3,300 (0.97%) were called active. The sample holds actives, similar compounds and a random draw of the others, so the mix is not that of the screen.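 The calls were made as follows: active = maximum activity change below -70%; inconclusive = maximum activity change from -70% to -50%; inactive = maximum activity change above -50%.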
% is scaled to controls: 0 for no effect and ±100 for the full control effect.

The subject of this assay is Potassium voltage-gated channel subfamily H member 2, brain isoform KCNH2 3.1 (human). Briefly: qHTS for Inhibitors of KCHN2 3.1: Mutant qHTS. As to conditions: U2OS KCNH2 3.1, thallium flux FluxOr; stronger effect = lower value. Put shortly: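 Virally transduced U2OS (3.1 isoform, 4 h infection in dark at RT) → overnight 37 C → FluxOr + Red40 in HBSS/HEPES, 45 min → stimulation buffer, 2 min kinetic read → rate constant vs DMSO controls.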
On the technique in general: In qHTS, concentration-response curves come from the screen itself.
Turning to `O=C(Nc1ccccc1N1CCN(C(=O)c2ccccc2)CC1)c1ccco1`, the activity change was -10.9% (inactive).
Under `CCCCNC(=O)CSc1nc2n[nH]c(C)c2c(=N)n1-c1cccc(Cl)c1C` stands -75.1% (active).
`Cc1cc(=O)oc2cc(NC(=O)C(C)Oc3ccccc3)ccc12` (centres undefined): the activity change was 16.9% (inactive).
Take `COc1cc(-c2noc(C3CCCN(S(=O)(=O)c4cccc(Cl)c4)C3)n2)cc(OC)c1OC` (centres undefined): the activity change was -93.6% (active).
With `Cc1ccc(C)c(NC(=S)NNC(=S)Nc2ccc(C(C)C)cc2)c1`, the activity change is -96.6% (active).
Under `COc1ccc(NC(=O)CCCOc2ccc(C(C)=O)cc2)cc1S(=O)(=O)N1CCCCC1` stands 6.94% (inactive).
In the case of `CC[C@]1(C(=O)OC)[C@H]2C(=O)N(Cc3ccccc3)C(=O)[C@H]2[C@H]2CN=C(SCc3ccc(C#N)cc3)N21` it was 4.34% (inactive); in that of `CSCCC(NC(=O)COc1ccccc1)C(=O)OCCOc1ccc(F)cc1` (centres undefined), -11.8% (inactive).
In the case of `Cc1cccc(NC(=O)N(Cc2cc3cc(C)cc(C)c3[nH]c2=O)CC2COCCO2)c1` (centres undefined) it was -19.5% (inactive); in that of `COc1ccc(CN2CN(C3CCCC3)CSC2=S)cc1`, -9.2% (inactive); in that of `CCc1c(N=O)c(-c2ccccc2)n(O)[n+]1[O-]`, -12.8% (inactive).
Regarding `COc1ccc(-c2nc(N)ncc2-c2ccc(Cl)cc2)c(O)c1`, the activity change was -191% (active).
Consider `C[C@H](O)[C@@H]1C(=O)N2CCc3c([nH]c4ccccc34)[C@@H]2C[C@@H]1N(C)C(=O)Nc1ccc(F)cc1`, for which the activity change is -6% (inactive).
Under `C#CCN(C[C@@H]1[C@@H](OC(=O)NC2CC2)[C@@H](OC(=O)NC2CC2)Cn2c(=O)ccc(=O)n21)S(=O)(=O)c1ccc(C)cc1` stands 0.102% (inactive).
Consider `CSc1nnc(CNC(=O)c2ccccc2)n1-c1ccc(F)cc1`, for which the activity change was -88.2% (active).
In the case of `O=C(Nc1ccc(F)c([N+](=O)[O-])c1)C1CC(=O)N(Cc2ccccc2)C1` (centres undefined) it was -5.91% (inactive); in that of `N#Cc1cccc(NC(=O)CN2CCCCCC2)c1`, 13.8% (inactive); in that of `CCCCCC(=O)N1C[C@H](O)[C@@H](n2cc(COC(=O)c3ccccc3)nn2)C[C@@H]1c1ccc(C)cc1`, -34.6% (inactive).
In the case of `O=[N+]([O-])c1ccc(C(S(=O)(=O)Cc2ccccc2)S(=O)(=O)Cc2ccccc2)cc1` it was -21.9% (inactive); in that of `C[C@H]1CN([C@@H](C)CO)C(=O)CCCn2cc(nn2)CO[C@@H]1CN(C)S(=O)(=O)c1ccccc1C#N`, -13.5% (inactive); in that of `CCOC(=O)c1cccc(NS(=O)(=O)c2c(C(=O)N3CCCCCC3)c(C)n(C)c2C)c1`, 0.277% (inactive).
Under `COc1ccc(NC(=O)c2cc(-c3ccc(C)o3)nc3ccccc23)cc1` stands -28.1% (inactive).
Take `CNC(=O)c1ccc(CN(C)C(=O)c2cc(C3CC3)nc3c2cnn3C(C)C)cc1`: the activity change is 6.55% (inactive).
In the case of `CCC(=O)c1ccc(OCC(O)CN2CCN(c3cccc(C(F)(F)F)c3)CC2)cc1` (centres undefined), the activity change was -77.4% (active).
Under `CCOC(=O)c1[nH]ncc1CN1CCCC(C(=O)c2ccc(OC)cc2C)C1` (centres undefined) stands -6.21% (inactive); under `COC(=O)c1ccccc1N=NNc1ccc([N+](=O)[O-])cc1`, 5.4% (inactive).
In the case of `CC1CN(C(=O)CCC(=O)NCc2cccnc2)c2ccccc2O1` (centres undefined) it was 27.3% (inactive).
For `CN1CCN(C2Cc3ccc(Cl)cc3Sc3ccc(F)cc32)CC1` (centres undefined), the activity change was -75.9% (active).
Under `COc1ccc(S(=O)(=O)N2CCN(CC(=O)N3CCNC3=O)CC2)cc1OC` stands 12.9% (inactive); under `CC(C)CC1C(=O)N(Cc2cn(Cc3ccco3)nn2)CCS(=O)(=O)N1Cc1ccc(-c2ccc(Cl)c(Cl)c2)cc1` (centres undefined), -7.55% (inactive); under `O=C(NCC(F)(F)F)c1ccc(S(=O)(=O)NCCc2ccc3c(c2)OCCO3)cc1`, -2.33% (inactive).
Under `C[C@H](CO)N1C[C@H](C)[C@H](CN(C)C(=O)Nc2ccc3c(c2)OCO3)Oc2ncc(Br)cc2C1=O` stands 12.1% (inactive); under `COc1ccccc1C(=O)NC(=S)Nc1ccc(N2CCOCC2)cc1`, 6.65% (inactive).
For the molecule `C[N+]1(CC(O)COc2ccccc2)CCN(C(=O)c2ccc([N+](=O)[O-])cc2)CC1` (centres undefined), the activity change is -11.2% (inactive).
In the case of `CC(=O)c1ccc(NC(=O)N[C@@H](Cc2ccccc2)C(=O)O)cc1` it was 0.757% (inactive); in that of `COc1ccc(-c2nn(-c3ccccc3)cc2CN2CCCO2)c(F)c1`, 4.37% (inactive).
In the case of `CCCn1c(C(Cc2ccccc2)NC(=O)COC)nc2ccccc21` (centres undefined) it was -1.15% (inactive); in that of `COc1cc(C2C(C#N)=C(N)Oc3n[nH]c(-c4ccccn4)c32)cc(OC)c1OC` (centres undefined), -3.63% (inactive); in that of `CCCCCCNC(=O)O[C@H]1CN(C(=O)OC(C)C)N(C(=O)OC(C)C)[C@@H]2CN(S(=O)(=O)c3ccc(C)cc3)C[C@]12O`, 0.662% (inactive).
Under `Cc1cc(S(=O)(=O)NC2CCCC2)ccc1-n1cnnn1` stands -70.6% (active).
With `CCC1NC(=O)c2cccnc2-n2c1nc1ccc(C)cc1c2=O` (centres undefined), the activity change is -12% (inactive).
Under `CCCCN1CC(C)(C)[C@H](CC(=O)Nc2ccc(Br)cc2)C1=O` stands 5.46% (inactive); under `CC[C@]1(C(=O)OC)[C@H]2C(=O)N(Cc3ccccc3)C(=O)[C@H]2[C@H]2CN=C(SCc3ccc(Cl)cc3)N21`, -98.8% (active).
Under `Cc1cn([C@H]2C[C@H](O)[C@@H](CNC(=O)[C@H](N)Cc3cccnc3)O2)c(=O)[nH]c1=O` stands 0.448% (inactive); under `COc1cccc(/C=C2\SC(=S)N(CCCC(=O)N3CCOCC3)C2=O)c1`, -1.71% (inactive); under `O=C(O)c1ccc(F)c(S(=O)(=O)Nc2ccccc2)c1`, -0.905% (inactive).
Take `O=C(N=C1SC2CS(=O)(=O)CC2N1Cc1ccccc1)c1ccccc1` (centres undefined): the activity change is -10.6% (inactive).
In the case of `CC(C)N(Cc1nc(-c2ccc3c(c2)OCO3)no1)CC1CCC(=O)N1` (centres undefined) it was -93.2% (active).
Turning to `COc1ccc(NC(=O)CN2C(=O)CSC2=O)cc1`, the activity change is 5.91% (inactive).
In the case of `COc1cc(C=NC2CCCCC2)ccc1O` it was -7.89% (inactive); in that of `COc1cccc(OC)c1C(=O)Nc1c(C(=O)N2CCN(c3ccccn3)CC2)oc2ccccc12`, -4.91% (inactive); in that of `Cc1ccc(NC(=O)c2ccn(C(=O)Nc3ccccc3)n2)c(C)c1`, 11.1% (inactive).
`Cc1ccc([C@@H]2CC=C(C(=O)O)[C@H](c3cccc(Cl)c3)N2S(=O)(=O)c2ccc(C)cc2)cc1`: the activity change was -83.7% (active).
Under `COc1ccc(Nc2ccc3ccccc3c2)cc1` stands -0.36% (inactive).
